According to PubChem BioAssay (EPA / NIEHS):
“And” between values parts separate entries of the source, which are not always exact repeats. Equal entries are not always repeated. Inconclusive results are not listed. The source holds several records for some structures; these can differ, active in one and inactive in another. The source made the active and inactive calls. How the source made its calls, unless noted: active means hit-call score of the fitted dose curve at least 0.9, where 1 is the maximum; inconclusive means response in the unintended direction; inactive means score below 0.9.

Legend:
[1] = biological target: Cytochrome P450 2C19 (Homo sapiens) (UniProt P33261); test: NVS_ADME_hCYP2C19: NovaScreen (NVS) CYP450-related Enzyme Activity (ADME) Assay for human CYP2C19 (AID 2283113);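 on AC50: potency for inhibition seen as loss of fluorescent signal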
Method in brief: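 Fluorescence intensity was measured 1 hour after chemicals were added to insect-cell-derived recombinant CYP2C19 with fluorogenic substrate. Decreased signal versus acetonitrile control was taken as reduced enzyme activity; initial testing used 10 uM in duplicate.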

[2] = CEETOX_H295R_11DCORT: CeeTox H295R High-throughput Steroidogenesis Assay for 11-Deoxycortisol (11DCORT) (AID 2283432; active means hit-call score of the fitted dose curve at least 0.9, where 1 is the maximum; inactive means score below 0.9;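 further: 11-deoxycortisol secreted into the medium measured by LC-MS/MS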); settings: actives raise or lower the signal
Method in brief: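 Adrenal carcinoma line H295R, run per OECD 456 with minor changes, was forskolin-stimulated (10 uM, 48 h) before a 48 h chemical exposure at 0.1% DMSO. Secreted 11-deoxycortisol was quantified by HPLC-MS/MS.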

[3] = CEETOX_H295R_OHPREG: CeeTox H295R High-throughput Steroidogenesis Assay for OH-Pregnenolone (OHPREG) (AID 2283434; active means hit-call score of the fitted dose curve at least 0.9, where 1 is the maximum; inactive means score below 0.9); settings: actives raise or lower the signal
Method in brief: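 Readout: HPLC-MS/MS of 17alpha-hydroxypregnenolone in medium after 48 h chemical exposure of H295R cells pretreated with forskolin. Values fitted bidirectionally relative to DMSO; chemicals reducing viability to 20–70% were retested after 10-fold dilution.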

[4] = CEETOX_H295R_OHPROG: CeeTox H295R High-throughput Steroidogenesis Assay for OH-Progesterone (OHPROG) (AID 2283435; active means hit-call score of the fitted dose curve at least 0.9, where 1 is the maximum; inactive means score below 0.9); settings: actives raise or lower the signal
Method in brief: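 Medium steroid levels read by LC-MS/MS after 48 h chemical treatment (0.1% DMSO) of human adrenal H295R cells that had been forskolin-primed (10 uM, 48 h). Gain or loss fitted against DMSO; MTT cytotoxicity checked per well.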

[5] = CEETOX_H295R_CORTIC: CeeTox H295R High-throughput Steroidogenesis Assay for Corticosterone (CORTIC) (AID 2283437; active means hit-call score of the fitted dose curve at least 0.9, where 1 is the maximum; inactive means score below 0.9;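 further: corticosterone secreted into medium quantified by mass spectrometry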;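 on AC50: human H295R adrenal cells prestimulated with forskolin before chemical exposure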); settings: actives raise or lower the signal
Method in brief: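 Steps: seed H295R, adhere overnight; 10 uM forskolin 48 h; replace with chemical (0.1% DMSO) 48 h; extract medium with MTBE; quantify corticosterone by HPLC-MS/MS; score bidirectionally vs DMSO.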

[6] = CEETOX_H295R_CORTISOL: CeeTox H295R High-throughput Steroidogenesis Assay for Cortisol (AID 2283438; active means hit-call score of the fitted dose curve at least 0.9, where 1 is the maximum; inactive means score below 0.9;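 further: cortisol secreted into medium quantified by LC-MS/MS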); settings: actives raise or lower the signal
Method in brief: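 Cortisol measured by HPLC-MS/MS after MTBE extraction of medium from H295R cells exposed 48 h to chemical (0.1% DMSO), following 48 h prestimulation with 10 uM forskolin. Viability assessed by MTT in the same wells.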

[7] = CEETOX_H295R_DOC: CeeTox H295R High-throughput Steroidogenesis Assay for DOC (AID 2283439; active means hit-call score of the fitted dose curve at least 0.9, where 1 is the maximum; inactive means score below 0.9); settings: actives raise or lower the signal
Method in brief: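 11-Deoxycorticosterone quantified in medium by MTBE extraction and HPLC-MS/MS after 48 h chemical exposure (0.1% DMSO) of forskolin-primed (10 uM, 48 h) H295R cells. Same-well MTT viability; data fitted bidirectionally against DMSO.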

[8] = CEETOX_H295R_PROG: CeeTox H295R High-throughput Steroidogenesis Assay for Progesterone (PROG) (AID 2283442; active means hit-call score of the fitted dose curve at least 0.9, where 1 is the maximum; inactive means score below 0.9;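 on AC50: human H295R adrenal cells primed with 10 µM forskolin before dosing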); settings: actives raise or lower the signal
Method in brief: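 Steps: seed H295R cells and let them adhere overnight; prime 48 h with 10 uM forskolin; dose with compound in DMSO at 0.1% final for 48 h; extract medium steroids with MTBE; measure progesterone by LC-MS/MS. MTT viability was run in the same wells.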

[9] = CPHEA_Stoker_NIS_Cytotoxicity: Cytotoxicity Assessment for CPHEA's Radioactive Iodide Uptake (RAIU) Assay for Sodium/Iodide Symporter (NIS) Inhibition, Stoker and Laws Labs (AID 2283897);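 on AC50: active means loss of ATP signal versus DMSO meaning cytotoxicity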
Method in brief: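 ATP luminescence (Cell Titer Glo) measured viability, with loss of signal normalized to DMSO controls. Cells: hNIS-HEK293T-EPA, seeded 40 hours prior. Dosing: 0.001–100uM, 2 hours, room temperature, uptake buffer pH 7.4.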

[10] = biological target: Nucleoli Translocation, AR (gene 367) (UniProt P10275); test: UPITT_HCI_U2OS_AR_TIF2_Nucleoli_Antagonist: University of Pittsburgh U2OS Androgen Receptor-Transcriptional Intermediary Factor 2 (AR-TIF2) Antagonism High Content Imaging Assay for Nucleoli Translocation (AID 2283997)
Sequence of Nucleoli Translocation, AR (gene 367) (P10275 whole entry, looked up): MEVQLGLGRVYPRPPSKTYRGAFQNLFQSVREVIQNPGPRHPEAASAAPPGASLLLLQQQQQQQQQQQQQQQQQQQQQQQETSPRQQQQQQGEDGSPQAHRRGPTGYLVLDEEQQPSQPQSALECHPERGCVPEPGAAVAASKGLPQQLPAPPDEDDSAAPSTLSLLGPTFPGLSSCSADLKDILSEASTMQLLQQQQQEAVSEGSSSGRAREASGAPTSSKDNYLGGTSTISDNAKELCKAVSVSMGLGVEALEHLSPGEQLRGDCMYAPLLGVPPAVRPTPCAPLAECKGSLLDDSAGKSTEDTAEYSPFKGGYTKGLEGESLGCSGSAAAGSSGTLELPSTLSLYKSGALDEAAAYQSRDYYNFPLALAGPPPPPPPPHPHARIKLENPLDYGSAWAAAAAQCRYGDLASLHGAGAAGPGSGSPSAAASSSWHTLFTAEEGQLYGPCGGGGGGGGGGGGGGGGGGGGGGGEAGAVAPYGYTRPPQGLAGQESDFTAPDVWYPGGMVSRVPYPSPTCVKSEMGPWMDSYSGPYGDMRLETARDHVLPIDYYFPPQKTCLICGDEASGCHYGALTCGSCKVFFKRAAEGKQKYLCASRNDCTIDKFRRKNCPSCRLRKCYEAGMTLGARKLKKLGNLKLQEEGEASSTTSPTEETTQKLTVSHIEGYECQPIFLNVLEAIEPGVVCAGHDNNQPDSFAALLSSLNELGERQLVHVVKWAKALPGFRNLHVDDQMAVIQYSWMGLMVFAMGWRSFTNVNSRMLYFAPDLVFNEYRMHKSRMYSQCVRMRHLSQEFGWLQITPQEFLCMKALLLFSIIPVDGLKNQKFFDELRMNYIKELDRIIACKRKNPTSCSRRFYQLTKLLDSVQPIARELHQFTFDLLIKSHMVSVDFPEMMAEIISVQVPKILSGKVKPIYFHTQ
Method in brief: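 An antagonist-mode imaging screen: engineered U2OS (AR-RFP, TIF2-GFP) exposed to 20 uM compound, 0.2% DMSO. Activity reflects nucleolar red fluorescence change relative to DHT baseline.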

[11] = biological target: human Ephrin type-A Receptor 1 (EphA1), EPHA1 (gene 2041) (UniProt P21709); test: NVS_ENZ_hEphA1: NovaScreen (NVS) Enzymatic Assay for human Ephrin type-A Receptor 1 (EphA1) (AID 2283158);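 further: activity is signal loss versus DMSO meaning EphA1 kinase inhibition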
Sequence of human Ephrin type-A Receptor 1 (EphA1), EPHA1 (gene 2041) (P21709 whole entry, looked up): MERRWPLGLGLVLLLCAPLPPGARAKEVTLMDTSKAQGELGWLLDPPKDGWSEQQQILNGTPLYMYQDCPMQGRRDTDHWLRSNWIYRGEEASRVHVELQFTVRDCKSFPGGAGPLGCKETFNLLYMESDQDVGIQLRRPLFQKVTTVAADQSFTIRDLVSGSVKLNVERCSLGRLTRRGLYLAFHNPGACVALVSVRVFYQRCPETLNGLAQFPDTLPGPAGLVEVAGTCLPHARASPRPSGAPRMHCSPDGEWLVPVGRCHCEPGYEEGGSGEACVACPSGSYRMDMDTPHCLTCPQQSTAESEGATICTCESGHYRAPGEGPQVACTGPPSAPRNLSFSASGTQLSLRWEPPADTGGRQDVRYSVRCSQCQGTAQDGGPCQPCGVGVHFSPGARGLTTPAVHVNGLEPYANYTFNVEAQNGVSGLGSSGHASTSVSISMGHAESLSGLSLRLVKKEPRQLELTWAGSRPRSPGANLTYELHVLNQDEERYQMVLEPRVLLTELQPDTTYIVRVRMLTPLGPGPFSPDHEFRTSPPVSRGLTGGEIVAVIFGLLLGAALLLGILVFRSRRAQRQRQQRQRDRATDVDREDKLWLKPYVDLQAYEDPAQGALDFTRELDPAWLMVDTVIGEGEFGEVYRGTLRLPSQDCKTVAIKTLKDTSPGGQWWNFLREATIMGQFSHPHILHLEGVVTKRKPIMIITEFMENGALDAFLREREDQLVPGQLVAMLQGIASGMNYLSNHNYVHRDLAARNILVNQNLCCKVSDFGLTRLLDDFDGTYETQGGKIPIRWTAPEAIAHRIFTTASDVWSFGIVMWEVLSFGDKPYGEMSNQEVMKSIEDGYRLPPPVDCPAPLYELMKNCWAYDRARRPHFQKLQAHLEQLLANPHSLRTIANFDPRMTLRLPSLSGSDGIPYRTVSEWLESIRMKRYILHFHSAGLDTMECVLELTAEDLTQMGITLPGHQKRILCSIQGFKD
Method in brief: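 Chemicals first tested in duplicate at 25 uM against recombinant EphA1 with a fluorescent substrate; those passing threshold went to singleton dose-response topping at 50 uM. Activity read 1 h later as mobility-shift fluorescence, loss of signal relative to DMSO.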

[12] = biological target: human Phosphodiesterase 10 (PDE10), PDE10A (gene 10846) (UniProt Q9Y233); test: NVS_ENZ_hPDE10: NovaScreen (NVS) Enzymatic Assay for human Phosphodiesterase 10 (PDE10) (AID 2283195)
Sequence of human Phosphodiesterase 10 (PDE10), PDE10A (gene 10846) (Q9Y233 whole entry, looked up): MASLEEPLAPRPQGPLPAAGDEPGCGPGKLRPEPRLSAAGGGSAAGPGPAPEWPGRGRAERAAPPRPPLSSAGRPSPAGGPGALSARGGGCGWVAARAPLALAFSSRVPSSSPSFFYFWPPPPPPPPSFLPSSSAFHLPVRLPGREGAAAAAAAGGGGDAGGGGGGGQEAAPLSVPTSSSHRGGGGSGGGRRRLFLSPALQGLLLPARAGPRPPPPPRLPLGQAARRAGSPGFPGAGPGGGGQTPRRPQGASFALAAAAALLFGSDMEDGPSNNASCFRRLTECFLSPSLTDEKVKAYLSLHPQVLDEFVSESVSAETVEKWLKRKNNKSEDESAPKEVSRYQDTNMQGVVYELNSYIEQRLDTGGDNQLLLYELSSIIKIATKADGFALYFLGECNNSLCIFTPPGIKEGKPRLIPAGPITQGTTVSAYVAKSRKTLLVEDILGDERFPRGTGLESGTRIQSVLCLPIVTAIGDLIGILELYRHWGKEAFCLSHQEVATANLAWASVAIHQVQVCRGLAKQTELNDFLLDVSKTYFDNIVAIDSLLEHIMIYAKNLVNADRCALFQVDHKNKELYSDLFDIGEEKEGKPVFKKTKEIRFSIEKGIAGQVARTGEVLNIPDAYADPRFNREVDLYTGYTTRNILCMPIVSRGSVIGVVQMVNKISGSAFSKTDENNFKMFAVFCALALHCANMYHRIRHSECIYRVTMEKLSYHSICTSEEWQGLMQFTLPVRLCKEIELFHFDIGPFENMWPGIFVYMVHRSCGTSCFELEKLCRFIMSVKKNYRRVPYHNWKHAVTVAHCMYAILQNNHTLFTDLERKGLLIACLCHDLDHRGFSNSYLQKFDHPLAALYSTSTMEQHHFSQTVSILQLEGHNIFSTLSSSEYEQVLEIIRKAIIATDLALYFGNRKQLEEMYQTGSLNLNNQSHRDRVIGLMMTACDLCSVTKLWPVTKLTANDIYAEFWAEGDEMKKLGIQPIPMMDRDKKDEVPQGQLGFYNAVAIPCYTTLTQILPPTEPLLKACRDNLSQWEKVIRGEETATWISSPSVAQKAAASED
Method in brief: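 Readout is fluorescence intensity following electrophoretic mobility-shift separation, 1 h after dosing of isolated PDE10A protein. Hits meeting a preset threshold at 25 uM went to concentration series (max 50 uM), analysed relative to DMSO.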

[13] = biological target: Bile acid receptor (Homo sapiens) (UniProt Q96RI1); test: OT_FXR_FXRSRC1_0480: Odyssey Thera (OT) 8-hour HEK293T Protein-Complementation Assay for Farnesoid X receptor/SRC-1 Co-activator (AID 2283383)
Sequence of Bile acid receptor (Homo sapiens) (Q96RI1 whole entry, looked up, the tested form may be a part): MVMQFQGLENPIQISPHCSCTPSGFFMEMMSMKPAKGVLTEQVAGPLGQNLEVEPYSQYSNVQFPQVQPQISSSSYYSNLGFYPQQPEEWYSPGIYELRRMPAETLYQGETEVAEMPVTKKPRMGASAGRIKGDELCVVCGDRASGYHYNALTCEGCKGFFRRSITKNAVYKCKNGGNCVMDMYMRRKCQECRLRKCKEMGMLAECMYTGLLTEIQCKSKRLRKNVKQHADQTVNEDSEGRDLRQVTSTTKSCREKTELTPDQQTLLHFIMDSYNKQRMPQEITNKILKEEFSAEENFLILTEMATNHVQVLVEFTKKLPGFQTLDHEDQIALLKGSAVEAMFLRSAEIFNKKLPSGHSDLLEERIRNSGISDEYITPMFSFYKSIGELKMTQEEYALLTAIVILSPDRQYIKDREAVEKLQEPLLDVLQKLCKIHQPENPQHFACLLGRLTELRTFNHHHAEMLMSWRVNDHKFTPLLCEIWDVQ
Method in brief: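 Binding of FXR to coactivator SRC-1 was read as fluorescence from a reconstituted split reporter in HEK293T cells, 8 h after chemical addition. Only increases in signal versus DMSO were fit.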

[14] = biological target: Bile acid receptor (Homo sapiens) (UniProt Q96RI1); test: OT_FXR_FXRSRC1_1440: Odyssey Thera (OT) 24-hour HEK293T Protein-Complementation Assay for Farnesoid X receptor/SRC-1 Co-activator (AID 2283384)
Method in brief: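 Protein-fragment complementation: FXR and SRC-1 fused to reporter fragments that reassemble on interaction, read by fluorescence intensity. Human HEK293T cells measured 24 h post-dose; positive-direction fit versus DMSO.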

[15] = CCTE_Deisenroth_AIME_384WELL_CTox_Inactive: Cytotoxicity Assessment (CTOX) in CCTE's 384-well Estrogen Receptor Transactivation Assay without AIME metabolic competence (metabolism negative), Deisenroth Lab (AID 2284039);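 further: cell viability via live-cell protease substrate cleaved to fluorescent probe; cells exposed 24 h to medium preincubated 2 h with alginate-water beads without S9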
Method in brief: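 Metabolism-negative arm: chemicals (10-point, 0.002 - 200 uM) preincubated 2 h with alginate-water lids, medium moved onto VM7Luc4E2 cells for 24 h. Fluorescent live-cell protease readout; bidirectional curve fit.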

[16] = biological target: rat Peripheral-type Benzodiazepine Receptor (PBR), Tspo (gene 24230) (UniProt P16257); test: NVS_MP_rPBR: NovaScreen (NVS) Membrane Protein Assay for rat Peripheral-type Benzodiazepine Receptor (PBR) (AID 2283335)
Sequence of rat Peripheral-type Benzodiazepine Receptor (PBR), Tspo (gene 24230) (P16257 whole entry, looked up): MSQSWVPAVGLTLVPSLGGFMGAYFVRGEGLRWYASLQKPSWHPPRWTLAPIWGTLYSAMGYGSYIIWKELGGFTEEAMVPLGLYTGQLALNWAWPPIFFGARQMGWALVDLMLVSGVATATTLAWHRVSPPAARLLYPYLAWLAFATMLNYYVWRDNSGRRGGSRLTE
Method in brief: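 Competitive displacement of specific radioligand from rat kidney membrane PBR, read by filtration and scintillation after 1 h. Compounds first tested at 25 uM in duplicate, then in concentration series; signal loss relative to DMSO.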

[17] = biological target: Peroxisome proliferator-activated receptor gamma (Homo sapiens) (UniProt P37231); test: NVS_NR_hPPARg: NovaScreen (NVS) Nuclear Receptor Binding Assay for human Peroxisome Proliferator-activated Receptor gamma (PPARg) (AID 2283370)
Sequence of Peroxisome proliferator-activated receptor gamma (Homo sapiens) (P37231 whole entry, looked up): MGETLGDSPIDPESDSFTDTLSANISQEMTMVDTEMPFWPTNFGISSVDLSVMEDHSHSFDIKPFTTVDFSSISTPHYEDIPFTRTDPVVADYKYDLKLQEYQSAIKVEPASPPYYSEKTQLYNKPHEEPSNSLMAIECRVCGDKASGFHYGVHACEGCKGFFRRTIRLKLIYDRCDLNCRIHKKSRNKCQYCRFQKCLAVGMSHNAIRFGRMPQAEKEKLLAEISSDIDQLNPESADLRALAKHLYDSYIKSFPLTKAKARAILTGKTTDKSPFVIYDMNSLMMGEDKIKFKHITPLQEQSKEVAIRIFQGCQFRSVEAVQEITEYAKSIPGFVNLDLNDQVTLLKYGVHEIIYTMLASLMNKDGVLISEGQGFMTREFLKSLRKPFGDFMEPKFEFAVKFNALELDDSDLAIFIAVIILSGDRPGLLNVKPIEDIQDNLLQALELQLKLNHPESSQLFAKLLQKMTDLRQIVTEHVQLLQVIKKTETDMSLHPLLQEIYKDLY
Method in brief: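 Chemicals were tested first in duplicate at 25 uM, then in concentration series if active. Binding to cell-free PPARg protein was measured by fluorescence polarization after 2 h, with loss of signal scored against DMSO.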

[18] = CCTE_Simmons_CellTiterGLO_HEK293T: Viability Assessment in CCTE's Assays for Thyroperoxidase (TPO) Inhibition, Simmons Lab (AID 2283665);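 on AC50: cells exposed to compound for 24 h before readout; actives reduce ATP signal below DMSO vehicle meaning cytotoxicity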
Method in brief: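 Luciferase-coupled ATP content after 24 h exposure gives viability; 8-point series from 5 nM to 87.5 uM final in 0.5% DMSO. Human HEK293T cells, 1% FBS medium, three biological replicates, dichlone positive control.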

[19] = biological target: rat Thyrotropin Releasing Hormone Receptor (TRH), Trhr (gene 25570) (UniProt Q01717); test: NVS_GPCR_rTRH: NovaScreen (NVS) G Protein-Coupled Receptor Assay for rat Thyrotropin Releasing Hormone Receptor (TRH) (AID 2283329);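 further: hit means lower bound tracer signal versus DMSO baseline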
Sequence of rat Thyrotropin Releasing Hormone Receptor (TRH), Trhr (gene 25570) (Q01717 whole entry, looked up): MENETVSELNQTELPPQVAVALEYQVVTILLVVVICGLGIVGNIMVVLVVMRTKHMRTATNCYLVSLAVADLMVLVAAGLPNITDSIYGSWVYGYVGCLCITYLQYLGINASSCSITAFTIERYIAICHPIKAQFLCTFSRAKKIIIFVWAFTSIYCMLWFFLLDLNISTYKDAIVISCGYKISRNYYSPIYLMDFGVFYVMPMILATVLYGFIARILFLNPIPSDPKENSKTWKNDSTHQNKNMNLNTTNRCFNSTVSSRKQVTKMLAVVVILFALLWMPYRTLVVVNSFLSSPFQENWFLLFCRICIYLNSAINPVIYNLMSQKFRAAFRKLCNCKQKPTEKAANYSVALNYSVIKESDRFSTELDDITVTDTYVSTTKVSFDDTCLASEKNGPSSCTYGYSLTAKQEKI
Method in brief: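 Rat forebrain membrane prep, radioligand displacement, filter scintillation readout at 4 h. Single conc 25 uM, duplicate; actives retested as concentration series. DMSO = negative control/baseline.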

[20] = CCTE_Deisenroth_AIME_384WELL_CTox_Active: Cytotoxicity Assessment (CTOX) in CCTE's 384-well Estrogen Receptor Transactivation Assay with AIME metabolic competence (metabolism positive), Deisenroth Lab (AID 2284037);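 further: chemicals first conditioned 2 h by alginate-bound induced rat liver S9 before cells; activity means signal loss indicating cell death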
Method in brief: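 VM7Luc4E2 breast cells received medium pre-incubated 2 h with chemical over alginate microspheres holding induced male Sprague Dawley rat liver S9; viability read 24 h later by protease-substrate fluorescence. Loss of signal, bidirectional fit, 0.002–200 uM.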

SMILES: O=CNC(N1CCN(C(NC=O)C(Cl)(Cl)Cl)CC1)C(Cl)(Cl)Cl (stereo not given)
- AC50 [1]: 5.96 µM (active)
- AC50 [2]: 50 µM (active)
- outcome [3]: inactive
- outcome [4]: inactive
- outcome [5]: inactive
- outcome [6]: inactive
- outcome [7]: inactive
- outcome [8]: inactive
- outcome [9]: inactive
- outcome [10]: inactive

SMILES: N#CCCCCC#N
- outcome [11]: inactive
- outcome [12]: inactive
- outcome [13]: inactive
- outcome [14]: inactive
- outcome [15]: inactive

SMILES: CC(C)COP(=O)(OCC(C)C)OCC(C)C
- AC50 [16]: 19.2 µM (active)

SMILES: CCC[N+](=O)[O-]
- AC50 [11]: 25 µM (active)

SMILES: c1ccc(P(c2ccccc2)c2ccccc2)cc1
- AC50 [17]: 14.9 µM (active)

SMILES: CCCCCCCCCCCC#N
- outcome [12]: inactive

SMILES: CC1(C)[C@H](C(=O)O[C@H](C#N)c2cccc(Oc3ccccc3)c2)[C@@H]1C=C(Br)Br
- AC50 [1]: 0.134 µM (active)
- outcome [1]: inactive
- AC50 [16]: 15 µM (active)
- outcome [10]: inactive

SMILES: CNC(=O)Oc1cc(C)c(SC)c(C)c1
- AC50 [16]: 11.7 µM (active)
- AC50 [2]: 39.5 µM (active)
- outcome [3]: inactive
- outcome [4]: inactive
- AC50 [5]: 21.2 µM (active)
- outcome [6]: inactive
- outcome [7]: inactive
- AC50 [8]: 65.1 µM (active)
- AC50 [10]: 24 µM (active) and 26.6 µM (active)

SMILES: O=P1(NCCCl)OCCCN1CCCl (stereo not given)
- outcome [11]: inactive

SMILES: CC(C)c1ccc(O)cc1
- outcome [18]: inactive

SMILES: O=C(NCNC(=O)NC1C(=O)NC(=O)N1CO)NC1C(=O)NC(=O)N1CO (stereo not given)
- outcome [13]: inactive
- outcome [14]: inactive
- AC50 [10]: 50 µM (active)

SMILES: CC(C)(c1cc(Cl)c(O)c(Cl)c1)c1cc(Cl)c(O)c(Cl)c1
- AC50 [1]: 0.992 µM (active)
- outcome [19]: inactive
- AC50 [17]: 1.54 µM (active)
- outcome [17]: inactive
- AC50 [18]: 90.8 µM (active)
- AC50 [9]: 81.3 µM (active)
- AC50 [20]: 159 µM (active)
- AC50 [15]: 153 µM (active)
